Source: PubChem BioAssay (Tox21)
A number with no mark means an inactive call. Inconclusive results are not listed. Entries that show only a call come without a potency. Calls of active or inactive are those of the source. Unless noted, calls follow the shape of the dose curve; as a rule, active = well fitted curve in the direction sought with a large enough effect in the repeat runs; inconclusive = weak or mixed curves; inactive = no such curve, though single readings can be large; an effect the other way counts as inactive or inconclusive.

Assays:
[1] = biological target: Thyrotropin receptor (Homo sapiens) (UniProt P16473); test: qHTS assay to identify small molecule antagonists of the thyroid stimulating hormone receptor (TSHR) signaling pathway (AID 1259385; calls by dose curve; also: nearly all actives have a fitted effect of over 20% in size; also: potency is read from the fitted curve at half-maximal effect)
Sequence of Thyrotropin receptor (Homo sapiens) (P16473 whole entry, looked up): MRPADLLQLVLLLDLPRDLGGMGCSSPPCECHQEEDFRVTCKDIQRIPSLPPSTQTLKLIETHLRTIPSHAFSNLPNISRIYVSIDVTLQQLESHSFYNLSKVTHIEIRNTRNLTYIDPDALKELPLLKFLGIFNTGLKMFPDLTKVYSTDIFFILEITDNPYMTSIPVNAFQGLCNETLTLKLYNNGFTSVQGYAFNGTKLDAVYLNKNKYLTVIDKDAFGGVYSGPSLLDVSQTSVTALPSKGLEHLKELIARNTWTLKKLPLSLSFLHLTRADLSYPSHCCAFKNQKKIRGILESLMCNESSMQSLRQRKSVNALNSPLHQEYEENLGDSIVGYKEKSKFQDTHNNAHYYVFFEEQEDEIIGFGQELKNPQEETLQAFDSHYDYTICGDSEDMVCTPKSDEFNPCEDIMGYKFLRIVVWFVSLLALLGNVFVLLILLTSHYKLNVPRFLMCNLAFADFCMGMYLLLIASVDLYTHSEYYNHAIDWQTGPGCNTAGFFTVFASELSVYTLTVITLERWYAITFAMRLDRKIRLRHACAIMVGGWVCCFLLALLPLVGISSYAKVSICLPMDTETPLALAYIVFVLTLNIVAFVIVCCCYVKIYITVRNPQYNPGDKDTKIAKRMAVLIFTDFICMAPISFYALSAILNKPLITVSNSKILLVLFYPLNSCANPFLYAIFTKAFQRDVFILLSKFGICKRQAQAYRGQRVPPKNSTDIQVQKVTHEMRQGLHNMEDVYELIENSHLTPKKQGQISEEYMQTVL
How it was run: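 TSHR-HEK293 cells were plated and held 18 h at 37C/5% CO2, then given compound plus Ro20-1724 and stimulated with TSH at 1.5 ng/mL final. After 30 min at room temperature, cAMP was detected with cAMP-d2/anti-cAMP-cryptate (1 h) by fluorescence.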

[2] = biological target: Progesterone receptor (Homo sapiens) (UniProt P06401); test: qHTS assay to identify small molecule agonists of the progesterone receptor (PR) signaling pathway (AID 1346784; calls by dose curve; also: nearly all actives have a fitted effect of over 30% in size)
Sequence of Progesterone receptor (Homo sapiens) (P06401 whole entry, looked up): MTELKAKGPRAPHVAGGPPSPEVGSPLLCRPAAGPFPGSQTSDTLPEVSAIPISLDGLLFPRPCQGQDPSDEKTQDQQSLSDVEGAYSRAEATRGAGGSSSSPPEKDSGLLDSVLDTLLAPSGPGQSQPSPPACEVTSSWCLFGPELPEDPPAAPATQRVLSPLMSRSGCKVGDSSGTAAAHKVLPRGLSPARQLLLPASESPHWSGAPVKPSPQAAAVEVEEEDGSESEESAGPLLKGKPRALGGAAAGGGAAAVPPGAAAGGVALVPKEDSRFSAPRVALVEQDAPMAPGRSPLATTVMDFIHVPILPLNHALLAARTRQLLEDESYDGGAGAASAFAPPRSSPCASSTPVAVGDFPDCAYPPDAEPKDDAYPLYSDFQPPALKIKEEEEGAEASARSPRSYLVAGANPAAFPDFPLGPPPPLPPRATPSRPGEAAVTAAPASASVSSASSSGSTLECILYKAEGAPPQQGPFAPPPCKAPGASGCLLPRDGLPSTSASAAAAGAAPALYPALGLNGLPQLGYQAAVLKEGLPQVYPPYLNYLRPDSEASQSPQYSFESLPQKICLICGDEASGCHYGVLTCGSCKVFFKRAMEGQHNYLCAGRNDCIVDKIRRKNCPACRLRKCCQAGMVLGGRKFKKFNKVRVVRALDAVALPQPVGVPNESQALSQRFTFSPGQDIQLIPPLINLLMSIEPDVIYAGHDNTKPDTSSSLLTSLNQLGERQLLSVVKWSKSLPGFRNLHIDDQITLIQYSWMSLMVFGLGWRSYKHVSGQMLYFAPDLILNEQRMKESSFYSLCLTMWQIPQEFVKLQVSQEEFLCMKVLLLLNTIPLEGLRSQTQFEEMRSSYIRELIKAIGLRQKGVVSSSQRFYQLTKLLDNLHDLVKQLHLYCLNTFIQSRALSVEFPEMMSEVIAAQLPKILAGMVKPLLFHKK
How it was run: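 Cells (PR-UAS-bla HEK 293T, GripTite) were plated in assay medium containing 2% charcoal-stripped FBS and incubated 6 hr. Test compounds in DMSO were added for 16 hr at 37C. FRET substrate was then loaded for 2 hr at room temperature before fluorescence reading.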

[3] = qHTS assay to identify small molecule antagonists of the progesterone receptor (PR) signaling pathway - cell viability counter screen (AID 1346798); also: nearly all actives have a fitted effect of over 50% in size; also: potency is read from the fitted curve at half-maximal effect; as to activity change, negative = cytotoxicity: series mostly up to about 92 µM
How it was run: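 Counter screen for cytotoxicity: viability of PR-UAS-bla HEK293T cells was measured with CellTiter-Glo luminescence following 16 hr compound exposure in the presence of R5020.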

[4] = qHTS assay to identify small molecule antagonists of the TGF-beta/Smad signaling pathway - cell viability counter screen (AID 1346824); also: nearly all actives have a fitted effect of over 50% in size
How it was run: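 SBE-bla HEK 293T cells were plated overnight at 37 C, then given compounds in DMSO plus TGF-beta1 (added as 0.25 ng/mL solution) for 5 hr. After the bla read, CellTiter-Glo was added to the same wells and luminescence read after 30 min at room temperature.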

[5] = qHTS assay to identify small molecule agonists of the TGF-beta/Smad signaling pathway - cell viability counter screen (AID 1346829); also: nearly all actives have a fitted effect of over 45% in size; also: potency is read from the fitted curve at half-maximal effect; as to activity change, negative = cytotoxicity: top concentration of the series differs between compounds
How it was run: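 Same-well cytotoxicity: CellTiter-Glo added after the 2 hr room-temperature beta-lactamase substrate step, luminescence measured 30 min later; cells had 5 hr of compound at 37 C.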

[6] = biological target: Thyrotropin-releasing hormone receptor (Homo sapiens) (UniProt P34981); test: qHTS assay to identify small molecule antagonists of the thyrotropin-releasing hormone receptor (TRHR) signaling pathway (AID 1346877; active = well fitted inhibition curve with a large enough effect in the repeat runs, not every such curve was filed as active; also: series mostly up to about 51 µM)
Sequence of Thyrotropin-releasing hormone receptor (Homo sapiens) (P34981 whole entry, looked up): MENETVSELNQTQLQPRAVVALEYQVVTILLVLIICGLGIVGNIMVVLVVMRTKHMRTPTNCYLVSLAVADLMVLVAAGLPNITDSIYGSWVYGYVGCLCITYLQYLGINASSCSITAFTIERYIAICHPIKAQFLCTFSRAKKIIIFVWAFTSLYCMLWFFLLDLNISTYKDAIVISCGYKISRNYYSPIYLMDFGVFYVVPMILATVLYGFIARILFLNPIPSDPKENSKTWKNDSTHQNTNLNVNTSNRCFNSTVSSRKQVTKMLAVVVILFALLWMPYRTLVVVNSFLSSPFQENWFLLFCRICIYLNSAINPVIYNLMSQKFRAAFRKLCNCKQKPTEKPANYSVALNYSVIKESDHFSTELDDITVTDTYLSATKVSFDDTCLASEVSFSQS
How it was run: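 Screening used HEK293 cells engineered with TRHR, with a brief 5 min room-temperature compound exposure preceding addition of TRH to 1 nM. The read-out was kinetic calcium-dye fluorescence, concentration-response from 15 doses in triplicate.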

[7] = qHTS assay to identify small molecule agonists of the estrogen receptor alpha (ER-alpha) signaling pathway in the presence of an antagonist - cell viability counter screen (AID 1259386);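 also: cells exposed to compounds for 22 h at 37 °C before the viability read; nearly all actives have a fitted effect of over 30% in size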; also: potency is read from the fitted curve at half-maximal effect; as to activity change, negative = cytotoxicity: series mostly up to about 92 µM
How it was run: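 ICI-182,780 at 10.0nM final accompanies the compound titration (15 concentrations, 22hr, 37C) on VM7Luc4E2 cells. The CellTiter-Fluor fluorescence readout runs in the same wells as the luciferase assay.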

[8] = biological target: Progesterone receptor (Homo sapiens) (UniProt P06401); test: qHTS assay to identify small molecule antagonists of the progesterone receptor (PR) signaling pathway (AID 1346795; active = well fitted inhibition curve with a large enough effect in the signal ratio in the repeat runs, not every such curve was filed as active; the % refers to the signal ratio; also: potency is read from the fitted curve at half-maximal effect)
How it was run: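 Antagonist mode: compounds tested against 1 nM (final) promegestone stimulation in HEK293T cells expressing PR-UAS-bla reporter, 16 hr at 37C, 5% CO2; beta-lactamase activity detected via B/G FRET substrate after 2 hr at room temperature.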

[9] = qHTS assay to identify small molecule agonists of the progesterone receptor (PR) signaling pathway - cell viability counter screen (AID 1346799; calls by dose curve; also: nearly all actives have a fitted effect of over 45% in size; also: potency is read from the fitted curve at half-maximal effect)
How it was run: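 Cells (PR-UAS-bla HEK293T) are plated at 3,000/well in 2% charcoal-stripped FBS medium, rested 6 hr, dosed and incubated 16 hr at 37C. CellTiter-Glo is then added and luminescence measured after 30 min at room temperature.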

[10] = qHTS assay to identify small molecule agonists of the TGF-beta/Smad signaling pathway (AID 1346859; active = well fitted activation curve with a large enough effect in the signal ratio in the repeat runs, not every such curve was filed as active; the % refers to the signal ratio; also: series mostly up to about 77 µM)
How it was run: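 Reporter line: HEK 293T with stably integrated SBE-controlled beta-lactamase. Compound exposure lasts 5 hr at 37 C and 5% CO2; substrate loading follows for 2 hr at room temperature, with emission read at 460 and 530 nm.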

Structure (SMILES)	Potency [1]	Potency [2]	Potency [3]	Potency [4]	Potency [5]	outcome [6]	Potency [7]	Potency [8]	Potency [9]	Potency [10]	activity change, negative = cytotoxicity [7]	activation [2]
CCCC(C(=O)OCCN(CC)CC)(c1ccccc1)c1ccccc1	inactive	inactive	inactive	inactive	inactive	inactive						
CCCCC(CC)CN (stereo unspecified)		inactive	inactive	inactive	inactive	inactive	inactive	inactive	inactive	inactive		
C[C@@H](CN(C)C)CN1c2ccccc2Sc2ccccc21		inactive	18.8 µM (active)	inactive	inactive		inactive	26.6 µM (active)	10.6 µM (active)	inactive		
COc1cc(C(=O)NC2CCN(C)CC2)ccc1Nc1ncc2c(n1)N(C1CCCC1)CC(F)(F)C(=O)N2C	11.2 µM (active)	inactive				inactive						
CCC(C)COC(C)=O (stereo unspecified)		inactive	inactive	inactive	inactive		inactive	inactive	inactive	inactive		
NNC(=O)CP(=O)(c1ccccc1)c1ccccc1		inactive	inactive	inactive	inactive	inactive	inactive	inactive	inactive			
Cc1cc(=O)c2c(O)c3c(O)cc(=O)c4c3c3c(cc(O)c1c23)C(C)(C)C=4O											-17.3% [at 19 µM]	-2.51% [at 19 µM]
CC(C)(O)c1ccc(CNC(=O)c2cccnc2Oc2ccc3nonc3c2)cc1	inactive	inactive	inactive	inactive	inactive	inactive		inactive	inactive	inactive		
CN1C(=O)N(c2ccccc2Br)Cc2cnc(Nc3ccc4c(c3)OCC(CO)O4)nc21 (stereo unspecified)	inactive		38.6 µM (active)		34.7 µM (active)					inactive		
O=C(CCc1ccc(O)cc1)c1c(O)cc(O)cc1O	inactive	inactive		inactive	inactive	inactive		31.3 µM (active)				
COc1cc(Nc2c(C#N)cnc3cc(OCCCN4CCN(C)CC4)c(OC)cc23)c(Cl)cc1Cl	13.3 µM (active)	inactive	inactive	inactive				11.9 µM (active)		inactive		
CC(=O)Oc1ccc([N+](=O)[O-])cc1CCl		inactive	inactive	inactive	inactive		48.6 µM (active)	inactive	inactive			
Cc1cc(O)c(C)c(C)c1O		inactive	inactive	inactive	inactive	inactive	inactive	inactive	inactive	inactive		
CN1CC(=O)N2[C@H](c3ccc4c(c3)OCO4)c3[nH]c4ccccc4c3C[C@@H]2C1=O	inactive	inactive	inactive	inactive	inactive	inactive		inactive	inactive	inactive		
CC(C)=CCC/C(C)=C/CC/C(C)=C/CCC(=O)OC/C=C(\C)CCC=C(C)C		inactive	inactive	inactive			inactive	inactive	inactive	inactive		
O=C(O)C[C@H](NC(=O)OCc1ccccc1)C(=O)O		inactive	inactive	inactive			inactive	inactive	inactive	inactive		
CC(CO)CO		inactive	inactive	inactive	inactive	inactive	inactive	inactive	inactive	inactive		
Cc1ccc2c(Br)cc(Br)c(O)c2n1	inactive			inactive	inactive	inactive		18.8 µM (active)		inactive		
Nc1ccc(N=Nc2ccccc2)c(N)c1		inactive	inactive	inactive	inactive	inactive	26.7 µM (active)	47.5 µM (active)	inactive	inactive		
O=c1c(O)c(-c2ccc(O)cc2)oc2cc(O)cc(O)c12	inactive	inactive		inactive	inactive			5.19 µM (active)				
COc1cc(N)c(Cl)cc1C(=O)NC1CCN(CCCOc2ccc(F)cc2)CC1OC (stereo unspecified)		inactive	inactive	inactive	inactive	inactive	inactive	29.8 µM (active)	inactive			
CN1C[C@H](C(=O)N[C@]2(C)O[C@@]3(O)[C@@H]4CCCN4C(=O)[C@H](Cc4ccccc4)N3C2=O)C[C@@H]2c3cccc4[nH]cc(c34)C[C@H]21	11.9 µM (active)	inactive		inactive	inactive	inactive						
CC(=O)Nc1ccc(C)cc1C		inactive	inactive	inactive			inactive	inactive	inactive			
COc1ccccc1N1CCN(CCCCNC(=O)c2ccc(-c3ccc(C(C)=O)cc3)cc2)CC1		inactive	inactive	inactive	inactive		inactive	inactive	inactive	inactive		
Cc1ccccc1N=C(N)Nc1ccccc1C	inactive	inactive	inactive	inactive	inactive	inactive		inactive	inactive	inactive		
CC[N+](CC)(CCNC(=O)C(=O)NCC[N+](CC)(CC)Cc1ccccc1Cl)Cc1ccccc1Cl		inactive	inactive	inactive	inactive	inactive	inactive	inactive	inactive	inactive		

Structure (SMILES)	Potency [1]	Potency [2]	Potency [3]	Potency [4]	Potency [5]	outcome [6]	Potency [7]	Potency [8]	Potency [9]	Potency [10]	activity change, negative = cytotoxicity [7]	activation [2]
CCOc1ccc(Cc2nccc3cc(OCC)c(OCC)cc23)cc1OCC	inactive	inactive	18.8 µM (active)	inactive				16.8 µM (active)		inactive		
CN(C(=O)CN(CCO)CC(=O)N(C)C(C)(C)Cc1ccccc1)C(C)(C)Cc1ccccc1		inactive	inactive	inactive	inactive	inactive	inactive	inactive	inactive	inactive		
C=C(C)C(=O)OCCOCCOC(=O)C(=C)C		inactive	inactive	inactive	inactive	inactive	inactive	inactive	inactive			
CN1CCCN=C1COC(=O)C(O)(c1ccccc1)C1CCCCC1 (stereo unspecified)		inactive	inactive	inactive		inactive	inactive	inactive	inactive	inactive		
Cc1cccc(O)c1N	inactive	inactive	inactive	inactive	inactive	inactive		30.9 µM (active)		inactive		
C=C1c2cccc(O)c2C(O)=C2C(=O)[C@]3(O)C(O)=C(C(N)=O)C(=O)[C@@H](N(C)C)[C@@H]3[C@@H](O)[C@H]12		inactive	inactive	inactive	inactive		inactive	inactive	inactive	inactive		
COC(=O)C1=C(C)NC(C)=C(C(=O)O[C@@H]2CCCN(Cc3ccccc3)C2)[C@@H]1c1cccc([N+](=O)[O-])c1	inactive			inactive		inactive	inactive			inactive		
Oc1c(I)cc(I)c2cccnc12	inactive	inactive	inactive	inactive	inactive	inactive		7.5 µM (active)		inactive		
CC(=O)N/N=C/c1ccc([N+](=O)[O-])o1		inactive	inactive	inactive	inactive	inactive	inactive	inactive	inactive	inactive		
FC(F)(F)c1ccccc1Cl		inactive	inactive	inactive	inactive	inactive	inactive	inactive	inactive			
C(=C\c1ccccc1)/c1ccccc1		inactive	inactive	inactive	inactive	inactive	inactive	inactive	inactive	inactive		
CC1=C(Br)C(=O)C(Br)=C/C1=C(/c1ccccc1S(=O)(=O)O)c1cc(Br)c(O)c(Br)c1C		inactive	inactive	inactive	inactive	inactive	18.6 µM (active)	inactive	inactive	inactive		
CCOC(=O)OC(C)OC(=O)[C@@H]1N2C(=O)[C@@H](NC(=O)[C@H](N)c3ccccc3)[C@H]2SC1(C)C (stereo partly specified)		inactive	inactive	inactive		inactive	inactive	inactive	inactive	inactive		
CCC(=O)C1CC(C(C)C)CC=C1C (stereo unspecified)		inactive	inactive	inactive	inactive		inactive	inactive	inactive	inactive		
COC(=O)CCS		inactive	inactive	inactive	inactive	inactive	inactive	inactive				
O=C1C(=O)c2ccccc2C(O)=C1C1CCC(c2ccc(Cl)cc2)CC1 (stereo unspecified)		inactive	inactive			inactive	inactive	inactive	inactive	inactive		
CCCCCC[C@@H](O)C/C=C\CCCCCCCC(=O)O		inactive		inactive	inactive	inactive	inactive	inactive		inactive		
CC(=O)OCCN(CCOC(C)=O)c1ccc(N=Nc2ccc([N+](=O)[O-])cc2C#N)cc1		inactive	inactive	inactive	inactive	inactive	54.5 µM (active)	inactive		inactive		
CCCCCCCC/C=C\CCCCCCCCCCCC(=O)O		inactive	inactive	inactive			inactive		inactive			
Cc1cc2c(OCC(CNC(C)(C)C)OC(=O)c3ccccc3)cccc2[nH]1 (stereo unspecified)		inactive	inactive	inactive	inactive		inactive	inactive				
CCOC(=O)[C@H](CCc1ccccc1)N[C@@H](C)C(=O)N(CC(=O)O)C1Cc2ccccc2C1		inactive	6.68 µM (active)	inactive	inactive	inactive	inactive			inactive		
O=C(/C=C/c1ccccc1)OCCc1ccccc1		inactive	inactive		inactive	inactive	inactive	inactive	inactive	inactive		
CCCCCCCCC(CCCCCC)C(=O)O (stereo unspecified)		inactive		inactive	inactive		inactive			inactive		
CN(C)CCN1C(=O)c2ccccc2N(C)c2ccccc21		inactive	inactive	inactive		inactive	inactive	inactive	inactive	inactive		
CCCCCCCCCCC(=O)O			inactive	inactive	inactive	inactive	inactive	inactive	inactive	inactive		
O=C1NCCN1CCO			inactive	inactive	inactive		inactive	inactive	inactive	inactive		
